Among the data in PubChem BioAssay (NCI) are growth values, retold here.

“And” between values parts separate entries of the source, which are not always exact repeats. Equal entries are not always repeated. The panel holds about 83,000 compounds, 20% with a hit somewhere; the sample as a whole holds those more often.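 Single-dose data. Exposure time 48 hours. Values below 10 considered active.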 Unmarked numbers belong to inactive results. The source made the active and inactive calls.

This assay has as its system MDA-MB-468 breast. Description: NCI-60 one-dose screen, 48 h (100 = growth as untreated, 0 = no growth, -100 = all killed). The conditions noted are these: 10 µM unless noted.
Consider `COc1cccc2c1C(=O)c1c(O)c3c(c(O)c1C2=O)C[C@@](O)(/C(C)=N/NC(=O)c1cccc([N+](=O)[O-])c1)C[C@@H]3OC1CC(N)C(O)C(C)O1` (stereo not given in full), for which the growth is -18.9% (active).

Regarding `C#CCN(C)Cc1ccccc1`, the growth is 96.1% and 122%.

For `CN1CCN(c2nc(Nc3ccc(O)cc3)nc3ccccc23)CC1`, the growth was 75.2%. For `N#Cc1ccc(-n2nnc3ccccc32)cc1C#N` the value was 99.5%; for `Cc1cccc(Cl)c1NC(=O)c1ccc2nc(NC(=O)NCCN(C)C)sc2c1`, 30.6%; for `COc1ccc(C2=NN3C(C2)c2cc(Br)ccc2OC3c2ccncc2)cc1` (stereo not given), 103%. For `Fc1cccc(-c2nc(-c3c[nH]c4ncccc34)cs2)c1` the value was 29.4% [100 µM]; for `C=C1C(=O)O[C@H]2[C@H]1CC/C(COC(=O)N[C@H](Cc1c[nH]c3ccccc13)C(=O)OC)=C\CC[C@@]1(C)O[C@@H]21`, 22.5%; for `CCCCCCCCCCCC1N=C(N)N=C(N)N1c1cccc(Br)c1` (stereo not given), -92.7% (active). Next, `CC(=O)C(CO)C(=O)Nc1ccccc1` (stereo not given): 104%; `Cc1cc(C)c(NC(=O)c2sc3nc4c(cc3c2N)CCCCCC4)c(C)c1`: 40.1%; `N=C(N)c1ccc(-c2ccc(-c3ccccc3)s2)nc1`: 41.7%. Consider `COc1ccc(-c2[nH]c3ccccc3c2C=C(C#N)C#N)cc1`, for which the growth was -19.8% (active). Turning to `COc1cc2c(cc1O)[C@@]1(C)[C@H](c3ccccc3Br)OC(=O)N1CC2`, the growth is 61.1%. Turning to `O=C(Cc1ccccc1)c1ccc(Cl)cc1`, the growth was 124%. Regarding `COc1ccc(-c2csc(NC(=O)CN3CCN(CCO)CC3)n2)cc1NS(=O)(=O)c1cccc2c(N(C)C)cccc12`, the growth was 55.6%. For `COc1ccc(-c2cc(Nc3ccnc(N4CCOCC4)n3)on2)cc1` the value was 24.8%; for `O=C1/C(=C/c2ccc(Br)cc2)COc2ccc(O)c(O)c21`, -51.8% (active). For `O=S(=O)(Nc1ccccc1Cl)c1ccc(-c2cnc(C3CC3)o2)cc1` the value was 6.43% (active); for `CC(C)CCCCCOC(=O)c1ccccc1SSc1ccccc1C(=O)OCCCCCC(C)C`, 109%. On to `Cc1cc(=O)n2nc(-c3cn(C)c4ccc(Cl)cc34)sc2n1`, for which the growth was -42.5% (active).

Turning to `CC(C)OC1OC(OC(C)C)C(OC(C)C)OC1OC(C)C` (stereo not given), the growth is 101%. Next, `CC(C)(C)C(=O)OCOP(=O)(OCOC(=O)C(C)(C)C)C1CC(O)N(O)C1=O` (stereo not given): 61%; `O=S(=O)(NCCNc1nccc(-c2c(-c3ccc(F)cc3)nc3sccn23)n1)c1ccc2ccccc2c1`: 76.4%; `O=C(O)C(Cc1ccccc1)C(=O)O`: 82.4%. `CS(=O)(=O)c1ccc(-c2nc3ccccn3c2/C=N/Nc2nc(-c3ccc(Br)cc3)cs2)cc1`: the growth was 102%.

Consider `CCOC(=O)N1CCN(CCCCl)CC1`, for which the growth was 97.4%. Next, `COC(=O)/C=C1/SC(=Nc2cccc(OC)c2)N(CCc2c[nH]c3ccc(O)cc23)C1=O`: 49.3%. Next, `NCCOc1ncccc1/C=C1\c2ccccc2-c2ccc(C(F)F)cc21`: 85.5%; `Cc1cc(C)c(O)c(CNCCCNCc2cc(C)cc(C)c2O)c1`: 7.95% (active).

Take `COc1cc(Nc2c(C#N)cnn3cc(-c4cnn(CC(C)(C)O)c4)cc23)ccc1Cl`: the growth was 65.1%. Regarding `CCOC(=O)n1ccn(C)c1=S`, the growth is 103%. Regarding `CCCc1n(Cc2ccc3ccccc3c2)c2ccccc2[n+]1Cc1ccc2ccccc2c1`, the growth was -44.7% (active).

On to `CCc1cc2c(cc1Cl)nc1c(=O)[nH]c(=O)nc-1n2CCOCC(C)(C)C`, for which the growth was 44.3%. Next, `COc1cc2c3c(c1)nc(C)n3CCC2`: 99.6%; `CN1CCN(Cc2ccc(NC(=O)c3cncc(C#Cc4cnc5ccc(OCCCS(C)(=O)=O)nn45)c3)cc2C(F)(F)F)CC1`: -61.6% (active). Next, `NCCNc1ccc2cc(-c3nc4ccccc4[nH]3)c(=O)oc2c1`: 94.9%.

For the compound `NC(=O)c1c(Nc2ccccc2)nn2cc(-c3nc4ccccc4s3)c(N)nc12`, the growth was 101%. Next, `CC(=O)Nc1cccc(-n2cnc3cc(-c4ccc(O)cc4)ccc32)c1`: -0.935% (active); `NC(=S)NN=C1CCCCC1`: 26.4%.
